Screening data deposited in PubChem BioAssay by National Center for Advancing Translational Sciences (NCATS).
The list is not random: actives were taken first. Their share in the collection is about 1.3%.
Vif-APOBEC3G blk = blocks the Vif interaction with human APOBEC3G. Q9HC16. HeLa A3G-eYFP + Vif (tagged APOBEC3G with the HIV-1 protein that degrades it), YFP fluorescence, overnight. Potency, µM (titrated, usually from 46.1 µM), without a hit: top-dose activity, negative = active, most hits filed as inhibitors. hit rate 0.076% among 410,000. AID 602310; also: potency is read from the fitted curve at half-maximal effect; % is scaled to controls: 0 for no effect and ±100 for the full control effect; nearly all actives have a fitted effect of over 60% in size
Target sequence (Q9HC16 whole entry, looked up): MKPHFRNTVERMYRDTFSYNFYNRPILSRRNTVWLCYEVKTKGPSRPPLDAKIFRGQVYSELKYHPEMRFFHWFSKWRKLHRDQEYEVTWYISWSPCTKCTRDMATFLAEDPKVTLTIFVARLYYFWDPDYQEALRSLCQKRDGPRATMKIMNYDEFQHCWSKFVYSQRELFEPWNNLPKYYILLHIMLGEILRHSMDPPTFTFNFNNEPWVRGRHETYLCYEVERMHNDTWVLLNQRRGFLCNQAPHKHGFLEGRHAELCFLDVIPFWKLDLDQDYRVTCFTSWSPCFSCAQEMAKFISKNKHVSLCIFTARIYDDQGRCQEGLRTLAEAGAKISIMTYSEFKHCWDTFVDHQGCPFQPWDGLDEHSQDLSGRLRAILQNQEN
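Read-out is eYFP fluorescence (Ex 488/Em 500-530) from Vif-expressing HeLa A3G-eYFP cells; more signal means A3G escaped Vif-mediated degradation. Cells plated overnight, compound pinned in, incubated overnight at 37 deg C.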
Vif-A3F inh = Vif-A3F binding inhibition. AID 602313. Potency, µM (top dose mostly 46.1 µM), without a hit: at the highest dose activity, negative = active. hit rate 0.2% among 390,000. HeLa A3F-eYFP + Vif (tagged APOBEC3F with the HIV-1 protein that degrades it), YFP fluorescence increase; also: potency is read from the fitted curve at half-maximal effect; % of control where 0% means no effect; nearly all actives have a fitted effect of over 65% in size
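Fluorescence increase (Ex 488/Em 500-530) after overnight compound treatment at 37 deg C flags inhibition of Vif-driven A3F-eYFP loss in stable HeLa A3F-eYFP/Vif cells seeded overnight beforehand.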
TRPML1 agonist = human mucolipin-1 channel agonism; Q9GZU1; TRPML1-expressing cells, Ca2+ dye fluorescence, FDSS; activation, % (no concentration beside the values); hit rate 0.12% among 410,000; in the data active = activation above about 50%; inconclusive = mostly about 30% to 49%; also: 0% is about no effect
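Calcium fluorescence on an FDSS kinetic reader gave the read-out. Tet-induced TRPML1-DL cells were plated overnight, dye-loaded (Ca8 with quencher, 45-90 min, room temperature, dark), then read 110 s after compound addition, and again 110 s after 4uM final 54-4 (EC80).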
TRPML1 inh = inhibitors of human TRPML1 channel; hit rate 0.02% among 390,000; Q9GZU1; activity change, negative = inhibition, % (concentration not given with the values); TRPML1-inducible cells, Ca2+ dye fluorescence, FDSS; stronger effect = lower value; inhibition of EC80 agonist-evoked calcium signal; in the data active = activity change below about -50%; inconclusive = between about -30% and that limit;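 also: stimulus is agonist 54-4 at its EC80 concentration; % is scaled to controls: 0 for no effect and ±100 for the full control effect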
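TRPML1-DL cells, Tet-induced overnight (~16 h, 37 °C) at 1,500 cells/well, were loaded with Ca8 no-wash dye plus quencher for 45-90 min at room temperature. Compounds were pinned during FDSS kinetic reading; agonist 54-4 at EC80 (4 uM final) then added.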
ALOX12 inh = blocks human arachidonate 12S-lipoxygenase; P18054; purified 12hLO, xylenol orange hydroperoxide absorbance; Potency, µM (titrated, usually from 108 µM), inactives show at the highest dose activity change, negative = inhibition, actives largely listed as inhibitors; hit rate 1.1% among 580,000; AID 1671190; also: potency is read from the fitted curve at half-maximal effect; % is scaled to controls: 0 for no effect and ±100 for the full control effect
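Purified human 12hLO (150 nM final) in 25 mM Hepes, 0.01% Triton X-100, pH 7.0 was preincubated 15 min at room temperature with compound. Then 40 uM arachidonic acid was added, 30 min. Hydroperoxide was read by Fe-XO absorbance ratio 573/405 nm.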
GRP78 ERSR act = induces the endoplasmic reticulum stress response in human glioma cells; Potency, µM, for inactives: top-dose activation, hits mostly activators; hit rate 0.02% among 420,000; U87-MG GRP78 promoter luciferase reporter, 16 h; also: potency is read from the fitted curve at half-maximal effect; series mostly up to about 76 µM; % of control where 0% means no effect; nearly all actives have a fitted effect of over 35% in size
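Stably transfected U87-MG glioma cells carrying a GRP78-based luciferase sensor; 16 h compound incubation. Luminescence end-point read 10 min after Bright-Glo addition at room temperature.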
The depositor's hits bear a star; ? = inconclusive; / = no result shown; ! = not confirmed by another sample. Unless noted, calls follow the shape of the dose curve; as a rule, active = well fitted curve in the direction sought with a large enough effect; inconclusive = small, poorly fitted or top-dose-only effect, or another doubt; inactive = no such curve, though single readings can be large; an effect the other way counts as inactive or inconclusive.

SMILES | Vif-APOBEC3G blk | Vif-A3F inh | TRPML1 agonist | TRPML1 inh | ALOX12 inh | GRP78 ERSR act
CCCc1cc(=O)[nH]c(SCC(=O)N2CCN(S(=O)(=O)c3cc(C)ccc3C)CC2)n1 | / | / | / | / | 2% | /
Cc1c(C)c2cc(Cl)c(OC(C)C(=O)NCc3ccccn3)cc2oc1=O (stereo not drawn) | / | / | / | / | 10% | /
N#Cc1c(N)sc(=S)c2c1CCCCC2 | 4% | ? | 9 | -8 | ? | -6%
Cc1cc(N2C(=O)C(O)=C(C(=O)c3cc4ccccc4o3)C2c2cccc(Br)c2)no1 (stereo not drawn) | -9% | ? | 2 | 1 | 45µM* | -3%
CCN(CC)c1ccc(-c2sc(Nc3ccccc3)n[n+]2-c2ccc(F)cc2)cc1 | -1% | ? | 4 | 6 | ? | 0%
CC(C)OCC(O)Cn1c(NCCc2ccccc2)nc2c1c(=O)[nH]c(=O)n2C (stereo not drawn) | / | / | / | / | 25% | /
C=CCn1c(CCCOc2ccc(Cl)cc2Cl)n[nH]c1=S | -8% | 2% | 0 | 8 | ? | 0%
CCc1ccc(OCC(=O)c2c(O)c3ccccc3oc2=O)cc1 | 0% | 2% | 0 | 2 | ? | 2%
CC(C)c1ccc(NC(=O)CSc2ncc(-c3ccc(F)cc3)o2)cc1 | / | / | / | / | 0% | /
Cc1cc(SCC(=O)N/N=C/c2ccc(O)c(O)c2)nc2ccccc12 | -12% | -13% | 0 | 13 | -12% | ?
S=c1[nH]nc(-c2cc(-c3ccco3)[nH]n2)n1-c1ccccc1 | -7% | 2% | 1 | -13 | 22µM* | -5%
CCCn1c(=O)[nH]c(=O)c2c1nc(-c1ccc(C#N)cc1)n2CCN1CCOCC1 | / | / | / | / | 28µM* | /
NC(=S)N/N=C1/CCSc2ccc3ccccc3c21 | -3% | ? | 1 | -1 | 20µM* | -9%
CC(=O)c1c[nH]c(C(=O)NC(c2cccc(F)c2)c2nccn2C)c1 (stereo not drawn) | / | / | / | / | 22µM* | /
CCn1c(SCC(=O)c2c[nH]c3ccccc23)nnc1-c1cccs1 | 11µM* | 22µM* | 1 | 7 | 4% | -2%
COc1ccc(CCNC(=O)CSc2nc(-c3ccc4c(c3)OCO4)ccc2C#N)cc1OC | / | / | / | / | -64% | /
CNC(=O)CCn1ncc2cc(OCc3ccccc3-c3c(Cl)cccc3OC)ccc21 | / | / | / | / | -11% | /
Cn1c(=O)c(Oc2ccc(F)cc2F)cc2cnc(NC3CCOCC3)nc21 | / | / | / | / | 17µM* | /
CCc1c(C(=O)N2CCc3c(c(C(=O)O)nn3CC3CC3)C2)csc1C | / | / | / | / | 35µM* | /
Cc1cccc(C(=O)NC(=S)NNC(=O)Cc2ccccc2)c1 | 2% | -23% | 21 | -22 | 45µM* | 10%
O=C(Cn1ccc(=O)[nH]c1=O)N1C[C@H]2CC[C@@H]1CN(Cc1cscn1)C2 | / | / | / | / | 8.9µM* | /
CCC(C)(C)C1CCC(=NNC(=S)Nc2ccccc2)CC1 (stereo not drawn) | 3% | ? | 0 | 14 | ? | 0%
Cn1cnc2c1c(=O)n(CCCSCc1ccc(Cl)cc1Cl)c(=O)n2C | / | / | / | / | 7% | /
CNC(=O)c1ccc(CN(C2CC2)S(=O)(=O)c2ccc3c(c2)CCC3)cc1 | / | / | / | / | 4% | /
CCN1/C(=C/C=C/C=C/C=C/c2sc3ccccc3[n+]2CC)Sc2ccccc21 | -8% | -11% | 2 | 12 | 40µM* | -3%
SMILES | Vif-APOBEC3G blk | Vif-A3F inh | TRPML1 agonist | TRPML1 inh | ALOX12 inh | GRP78 ERSR act
CN(C)C(=O)Cc1cccc(C(F)(F)F)c1 | / | / | / | / | 5% | /
Cc1ccc(-c2nonc2NC(=O)c2ccccc2Br)cc1 | / | / | / | / | -23% | /
Cc1ccccc1OCCSCc1ccc(C(N)=O)cc1 | / | / | / | / | -4% | /
Cc1ccc2nc(NS(=O)(=O)c3ccc(Cl)cc3)c(Nc3ccc(C(=O)O)cc3)nc2c1 | -3% | 4.5µM* | 1 | 13 | ? | -2%
CN(C)c1ccc(/C=C/C(=O)c2ccc3c(c2)OCO3)cc1 | ? | ? | 84* | -14 | ? | 0%
Cc1c2c(nc3ccccc13)CCSC2 | / | / | / | / | 4.5µM* | /
COCC(=O)O[C@]1(CCN(C)CCCc2nc3ccccc3[nH]2)CCc2cc(F)ccc2[C@@H]1C(C)C | -6% | -4% | 0 | 9 | 11µM*! | -14%
